Screening results from PubChem BioAssay.
SENP8 block-1 – SENP8 protease inhibition; AID 2540; purified SENP8, Z-RLRGG-aminoluciferin cleavage, luminescence; inhibition, % at 10 µM; 330,000 tested, 1.2% active; Q96LD8; in the data active = inhibition above about 50%
SENP7 inh – inhibitors of human SENP7 protease. Q9BQF6. 330,000 tested, 1.5% active. recombinant SENP7, Z-RLRGG-aminoluciferin luminescence, 40 min. inhibition, % at 5 µM. AID 434973;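 active = inhibition above about 50% at the single test dose, limit read from the data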
SENP8 block-2 – SENP8 (human) protease inhibition. 360,000 tested, 0.64% active. recombinant SENP8, Nedd8 substrate fluorescence. inhibition, % at 20 µM. Q96LD8. AID 602440; in the data active = inhibition mostly above about 40%, no sharp cut-off; inactive = mostly below about 27%
HSP90 refold inh – blocks HSP90-mediated luciferase refolding in reticulocyte lysate | Rabbit reticulocyte lysate, luciferase refolding luminescence, 3 h | inhibition, % at 5.6 µM | 290,000 tested, 0.91% active | AID 1789;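 active = inhibition above the screen-wide mean plus 3 SD, computed separately per campaign, cut at about 16% in these data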;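 also: inhibitors lower the luminescence because luciferase stays unfolded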
SENP6 inh – blocks the human protease SENP6; Q9GZR1; Recombinant SENP6 catalytic domain, aminoluciferin luminescence; inhibition, % at 10 µM; 330,000 tested, 1.8% active;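 active = inhibition above about 50% at the single tested dose, limit read from the data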
Platelet DG rel – modulates dense granule release in human platelets; human platelet-rich plasma, SFLLRN dense granule ATP release, luminescence; inhibition, %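 (compounds screened at 7.5 µM in platelet-rich plasma)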; 300,000 tested, 0.22% active;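 active = mean replicate score, as percent of positive control, at or above 50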
HSP90 confirm – confirmation of HSP90 inhibitors | shares compounds with HSP90 refold inh | rabbit reticulocyte lysate, luciferase refolding luminescence, 3 h | inhibition, % at 5.9 µM | 2,300 tested, 64% active | AID 1846; in the data active = inhibition above about 18%
luciferase ctr – firefly luciferase inhibition, HSP90 counter-screen; shares compounds with HSP90 refold inh; purified native firefly luciferase, luminescence; inhibition, % at 5.9 µM; 2,300 tested, 48% active; AID 1847;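 active = inhibition above the mean inhibition of all tested sample wells plus 3 SD, cut at about 10% in these data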
Target sequence (P08659 whole entry, looked up): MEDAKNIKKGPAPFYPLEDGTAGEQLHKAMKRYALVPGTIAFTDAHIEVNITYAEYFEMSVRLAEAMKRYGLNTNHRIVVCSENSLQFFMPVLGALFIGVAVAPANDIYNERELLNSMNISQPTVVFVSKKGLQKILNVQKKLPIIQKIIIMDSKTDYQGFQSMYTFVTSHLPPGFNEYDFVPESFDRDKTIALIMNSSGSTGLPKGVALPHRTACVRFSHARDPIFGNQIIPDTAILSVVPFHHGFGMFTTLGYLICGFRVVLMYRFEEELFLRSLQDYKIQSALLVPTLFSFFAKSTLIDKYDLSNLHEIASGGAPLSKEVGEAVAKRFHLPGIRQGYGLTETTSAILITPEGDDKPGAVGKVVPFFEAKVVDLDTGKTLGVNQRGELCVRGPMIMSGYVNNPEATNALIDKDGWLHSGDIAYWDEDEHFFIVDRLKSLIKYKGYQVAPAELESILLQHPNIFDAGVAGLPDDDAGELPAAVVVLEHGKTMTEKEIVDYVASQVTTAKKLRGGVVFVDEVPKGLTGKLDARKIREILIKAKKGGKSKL
SENP8 conf – human SENP8 inhibition, confirmed; shares compounds with SENP7 inh; Recombinant SENP8, Z-RLRGG-aminoluciferin luminescence, 60 min; inhibition, % at 12.5 µM; 6,200 tested, 40% active; AID 488912;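 active = mean inhibition across replicates above about 50%, limit read from the data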
SENP6 conf – human SENP6 inhibition, confirmed. inhibition, % at 12.5 µM. 6,200 tested, 58% active. shares compounds with SENP7 inh. recombinant SENP6, Z-RLRGG-aminoluciferin luminescence
SENP7 confirm – confirmation of human SENP7 protease inhibitors; shares compounds with SENP7 inh; recombinant SENP7, Z-RLRGG-aminoluciferin luminescence, 40 min; inhibition, % at 12.5 µM; 6,200 tested, 69% active
Casp3 select – selectivity test for SENP inhibitors: human caspase-3 inhibition. shares compounds with SENP7 inh. purified caspase-3, Z-DEVD-aminoluciferin luminescence, 60 min. inhibition, % at 12.5 µM. 6,200 tested, 60% active. AID 488918;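 active = mean inhibition above about 50%, limit read from the data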
SENP luc ctr – counter-screen for SENP inhibitors: luminescence interference. Pre-incubated SENP8/Z-RLRGG-aminoluciferin, luciferase luminescence interference. shares compounds with SENP7 inh. inhibition, % at 12.5 µM. 6,200 tested, 39% active;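 active = mean inhibition above about 50% when retested at one dose, limit read from the data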
Of the large screens only hits and unclear results are named; the others gave an inactive call (follow-up assays come after a bar, where shown). A selection: hits, their analogues and other compounds. The true share with any hit is near 2.8%.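 The calls were made as follows, unless noted: active = mean inhibition above about 50% in the one-dose retest (limit read from the data); inactive = the rest.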

O=C1CC(C(=O)O)S/C(=N\N=C\c2ccc(Br)cc2)N1 (stereo unspecified)	HSP90 refold inh 27 | HSP90 confirm 22 | luciferase ctr inactive
COc1ccc(NC(=O)c2noc3c2CCC3)cc1	SENP8 block-1 71, SENP7 inh 81, HSP90 refold inh 27 | HSP90 confirm 20 | luciferase ctr 31 | SENP8 conf inactive | SENP6 conf 77 | SENP7 confirm 93 | Casp3 select 90 | SENP luc ctr 79
Cc1cc(N=Nc2ccccc2)cc(C)c1NC(=O)C(F)(F)F	none (no result: SENP8 block-1, SENP7 inh, HSP90 refold inh, SENP6 inh, Platelet DG rel)
O=C(c1cccc(NS(=O)(=O)c2ccc(F)c(F)c2)c1)N1CCCCC1	none (no result: HSP90 refold inh, Platelet DG rel)
N/C(=N\OC(=O)c1ccc2ccccc2c1)c1ccccn1	SENP8 block-1 96, SENP7 inh 101, HSP90 refold inh 66, SENP6 inh 94, Platelet DG rel 66 | HSP90 confirm 59 | luciferase ctr 79 | SENP8 conf 95 | SENP6 conf 97 | SENP7 confirm 102 | Casp3 select 98 | SENP luc ctr inactive
Cc1ccccc1-n1nc2c(c1NC(=O)c1cccs1)CS(=O)(=O)C2	none
CCOC(=O)c1[nH]c2cc3c(cc2c1NC(=O)CN1CCN(CCO)CC1)OCO3	none
CS(=O)(=O)Oc1ccc2c(c1)O/C(=C\c1cccc([N+](=O)[O-])c1)C2=O	none
Cc1nnc(N/N=C/c2cc(C)n(-c3ccc(F)cc3)c2C)n1N	HSP90 refold inh 19 | HSP90 confirm inactive | luciferase ctr inactive
CN(CCc1ccccc1)C(=O)c1cccc(NC(=O)Cc2cccc(NC(=O)C3CCCN(C(=O)c4ccccc4)C3)c2)c1 (stereo unspecified)	none (no result: SENP8 block-1, SENP7 inh, HSP90 refold inh, SENP6 inh, Platelet DG rel)
CCOc1cc(C2C3=C(CCCC3=O)OC3=C2C(=O)CCC3)cc([N+](=O)[O-])c1O	HSP90 refold inh 31 | HSP90 confirm inactive | luciferase ctr inactive
N=c1oc2ccccc2cc1C(=O)Nc1ccc(F)cc1	none (no result: SENP8 block-1, SENP7 inh, SENP6 inh)
CCCC(=O)NC(c1ccccc1)c1ccc2cccnc2c1O (stereo unspecified)	HSP90 refold inh 20 | HSP90 confirm 18 | luciferase ctr inactive
Cc1c(C(=O)O)cccc1-n1c(C)cc(/C=N/NC(=O)c2cc3ccccc3o2)c1C	HSP90 refold inh 22 | HSP90 confirm inactive | luciferase ctr inactive
NC(=O)c1ccc2c(=O)n3c(-c4cccs4)csc3nc2c1	none (no result: HSP90 refold inh)
CCCN(CC(=O)Nc1ccccc1C)C(=O)CSc1ccccc1C	none (no result: HSP90 refold inh, Platelet DG rel)
Cc1cc(C(=O)COC(=O)c2cc(O)c3ccccc3c2O)c(C)n1CC1CCCO1 (stereo unspecified)	none (no result: SENP8 block-1, SENP7 inh, SENP6 inh, Platelet DG rel)
COc1ccc2c(c1OC)C(=O)OC2Nc1nc(-c2cc3ccccc3oc2=O)cs1 (stereo unspecified)	SENP8 block-1 90, SENP7 inh 91, HSP90 refold inh 64, SENP6 inh 96 | HSP90 confirm inactive | luciferase ctr inactive | SENP8 conf 91 | SENP6 conf 95 | SENP7 confirm 88 | Casp3 select 94 | SENP luc ctr 86
O=C(NCC1CC1)c1csc([C@@H]2O[C@H](CO)[C@H](O)[C@H](O)[C@H]2O)n1	none (no result: SENP8 block-1, SENP7 inh, HSP90 refold inh, SENP6 inh, Platelet DG rel)
Cc1nc(-c2ccc(NC(=O)c3ccccc3)cc2)cs1	SENP8 block-1 93.7, SENP7 inh 97.0, HSP90 refold inh 20.6, SENP6 inh 97.3 | HSP90 confirm 39.6 | luciferase ctr 27.9 | SENP8 conf 86.8 | SENP6 conf 97.0 | SENP7 confirm 100.7 | Casp3 select 95.8 | SENP luc ctr 83.0
CCCc1ccc(C(=O)O/N=C(\N)c2ccccn2)cc1	SENP8 block-1 97, SENP7 inh 100, HSP90 refold inh 78, SENP6 inh 100, Platelet DG rel 77 | HSP90 confirm 75 | luciferase ctr 89 | SENP8 conf 97 | SENP6 conf 100 | SENP7 confirm 102 | Casp3 select 98 | SENP luc ctr 78
CC(C)C/C(O)=C/c1nc2cc(Cl)ccc2oc1=O	none
CCOc1ccc(NC(=O)CN(C)C(=O)c2ccc(OCC(=O)N3CCOCC3)c(OC)c2)cc1OCC	none (no result: SENP8 block-1, SENP7 inh, HSP90 refold inh, SENP6 inh, Platelet DG rel)
COc1ccc(NC(=O)c2cc(C3CCCCN3S(=O)(=O)c3ccc(C#N)cc3)on2)c(C)c1 (stereo unspecified)	none (no result: SENP8 block-1, SENP7 inh, HSP90 refold inh, SENP6 inh, Platelet DG rel)
COc1cc(/C=N/O)c(Br)cc1OCC(=O)Nc1ccccc1C	none
COc1cccc(C(=O)O/N=C(\N)c2ccccn2)c1OC	SENP8 block-1 59, SENP7 inh 73, HSP90 refold inh 53, SENP6 inh 76 | HSP90 confirm 64 | luciferase ctr 72 | SENP8 conf 69 | SENP6 conf 68 | SENP7 confirm 92 | Casp3 select 92 | SENP luc ctr 79
Cc1nn2c(-c3ccccc3)ccnc2c1Br	none
NS(=O)(=O)c1ccc(N=Nc2ccc(O)c3ncccc23)cc1	none
Cc1cc(NC(=O)C(C)SCC(=O)OCc2c(Cl)cccc2Cl)no1 (stereo unspecified)	none
Cc1onc(-c2ccccc2Cl)c1C(=O)N1CCN(C(=O)c2ccco2)CC1	HSP90 refold inh 26.9 | HSP90 confirm inactive | luciferase ctr inactive
CCN1C(=O)[C@@H]2C(C(=O)c3cnccn3)=NN[C@@H]2C1=O	none
O=C(Nc1cccc(O)c1)c1noc2c1CCCCC2	SENP8 block-1 92, SENP7 inh 95, HSP90 refold inh 60, SENP6 inh 96, Platelet DG rel 64 | HSP90 confirm 69 | luciferase ctr 57 | SENP8 conf 96 | SENP6 conf 96 | SENP7 confirm 102 | Casp3 select 96 | SENP luc ctr 93
Cc1oc(-c2ccc3c(c2)OCCO3)cc1C(=O)NCC(=O)O	SENP8 block-1 80.9, HSP90 refold inh 90.0, SENP6 inh 80.6 | HSP90 confirm 94.5 | luciferase ctr 79.3 | SENP8 conf inactive | SENP6 conf 93.4 | SENP7 confirm 97.7 | Casp3 select 80.7 | SENP luc ctr 90.9
CN=c1scc(-c2ccccc2F)n1/N=C/c1ccc(O)c(O)c1O	SENP8 block-2 43, HSP90 refold inh 22, Platelet DG rel 77 (no result: SENP8 block-1, SENP7 inh, SENP6 inh) | HSP90 confirm 92 | luciferase ctr 89
OC1(C#CCCN2CCCCC2)c2ccccc2-c2ccccc21	none
O=[N+]([O-])c1ccccc1S(=O)(=O)Nc1cccc(-c2ccc3nncn3n2)c1	none (no result: HSP90 refold inh)
Cc1c(Cl)cccc1NC(=O)CCCn1cnc([N+](=O)[O-])n1	HSP90 refold inh 18.0 | HSP90 confirm inactive | luciferase ctr inactive
O=C(COc1ccccc1)Nc1ccc(-c2nnc(-c3ccco3)o2)cc1	none
CCOC(=O)c1c(NC(=O)C(NCCN(C)C)c2ccccc2)sc2c1CCCC2 (stereo unspecified)	HSP90 refold inh 23 | HSP90 confirm inactive | luciferase ctr inactive
Cc1nc(NC(=O)c2ccccc2)sc1-c1csc(N)n1	SENP7 inh 68.0, HSP90 refold inh 61.0 | HSP90 confirm inactive | luciferase ctr inactive | SENP8 conf 57.0 | SENP6 conf 53.1 | SENP7 confirm 77.1 | Casp3 select 65.2 | SENP luc ctr 61.4
O=C(CSc1ccccc1)Nc1nnc(C2CC2)s1	none
CCc1ccc(NC(=O)c2cc(S(=O)(=O)N3CCCC3)ccc2F)cc1	none (no result: SENP8 block-1, SENP7 inh, HSP90 refold inh, SENP6 inh, Platelet DG rel)
Cc1cc(NC(=O)NC(=O)c2ccc(F)cc2F)n[nH]1	HSP90 refold inh 23 | HSP90 confirm 39 | luciferase ctr 26
CC1CCCCC1NC(=O)c1cccc(NC2=NC3CS(=O)(=O)CC3S2)c1 (stereo unspecified)	none
